# Measurements published in PubChem BioAssay.
# The source made the active and inactive calls.
# Experiment: basal HepG2 mitochondrial membrane potential changes, profiling panel, cell-based, JC-1 fluorescence, 24 h, 100 nL compound (AID 1167)
# Conditions: higher = more signal
# Also: test concentration not given here.
row,Compound,z-score
1,C=CCC(OC(C)=O)[C@@H]1[C@@H](N(Cc2cc3ccccc3o2)C(=O)c2ccc(C)cc2)c2cc(OCCCO)ccc2N1C(=O)c1ccc(-c2ccccc2)cc1 (stereo partly drawn),2.87
2,NC(=O)[C@]1(Cc2ccccc2)N=C(c2ccc(OCCCO)cc2)O[C@@H]1c1ccccc1,-1.43
3,[N-]=[N+]=NCc1ccccc1C[C@]1(C(=O)NCCN2CCOCC2)N=C(c2ccc(OCCCO)cc2)O[C@H]1c1ccccc1CN=[N+]=[N-],1.27
4,CCOC(=O)C1=CC[C@@H](c2cccc(Cl)c2)N(S(=O)(=O)c2ccc(C)cc2)[C@H]1c1ccc(C#N)cc1,1.38
5,O=c1cccc(-c2ccccc2)o1,-1.05
6,CC(=O)NCCCC[C@@H]1NC(=O)[C@@H]2C[C@H](C(=O)NCc3ccc(F)cc3)[C@H](c3ccc(O)cc3)N2C1=O,1.28
7,O=C1OCCC=C[C@H]2OC34C=CCN(c5ccc6ccccc6c5)C(=O)[C@H]3N(CCCCCCO)C(=O)[C@@H]4C12 (stereo partly drawn),1.3
8,O=C1OCCC/C=C\[C@H]2OC34C=CCN(Cn5nnc6ccccc65)C(=O)[C@H]3N(CCCO)C(=O)[C@@H]4C12 (stereo partly drawn),-0.313
9,CC(C)OC(=O)C1=CCC(c2cccc(Cl)c2)O1 (stereo not drawn),-0.231
10,O=C1[C@H]2C=C(Br)[C@H](C[C@@H]2OCCOCCO)[C@@]12CO2,-1.33
11,O=c1cccc(-c2ccc3ccccc3c2)o1,-1.31
12,CCCCCCCCCCC(O)C1C=CC2C(=O)N(c3ccccc3)C(=O)C2N1Nc1ccc([N+](=O)[O-])cc1 (stereo not drawn),-2.87
13,CN1C(=O)C2C=CC(C(O)c3ccccc3)N(NC(=O)OC(C)(C)C)C2C1=O (stereo not drawn),-1.22
14,CN(C)CCCC[C@@H]1NC(=O)[C@@H]2C[C@H](C(=O)NCCCCCCN)[C@H](c3ccc(O)cc3)N2C1=O,-1.36
15,CCOC(=O)C[C@H]1[C@H](OC(=O)c2cc3ccccc3oc2=O)[C@@H](NC(=O)c2ccc3ccccc3c2)c2cc(OCCCO)ccc2N1C(=O)c1ccccc1,-1.3
16,COc1ccc([Si](C)(C)[C@@H]2[C@@H](CCO)O[C@]3(C(=O)N(Cc4ccc(N5C(=O)c6cccc7cccc5c67)cc4)c4ccccc43)[C@H]2C)cc1,0.00779
17,O=C(NCC(O)CO)[C@@]1(Cc2ccccc2)COC(c2ccc(OCCCO)cc2)=N1 (stereo partly drawn),-0.201
18,CC(C)(C)OC(=O)CC[C@]1(C(=O)NCC(O)CO)N=C(c2ccc(OCCCO)cc2)O[C@H]1c1ccccc1CN=[N+]=[N-] (stereo partly drawn),-1.02
19,C=C(/C(=C/C[C@@H](OC(C)=O)c1ccc(CO)o1)c1cnc2ccccc2c1)C(C)C,-1.33
20,O=C1O[C@H](c2ccccc2)[C@H](c2ccccc2)N2[C@H]1[C@@H](C(=O)NC[C@H](O)c1ccccc1)[C@]1(C(=O)Nc3ccc(C#CC4(O)CCCCCC4)cc31)[C@H]2c1ccccc1OCCO,-2.67
21,O=C1C[C@@](C(=O)O)(c2ccc([N+](=O)[O-])cc2)[C@@H](c2ccc(CO)cc2I)N1C1CCCCC1,0.053
22,COc1ccc(CCNC(=O)[C@@]2(C)c3ccccc3C(=O)N(Cc3ccccc3)[C@H]2c2ccc(CO)cc2)cc1,1.05
23,CC1CC/C=C\[C@H]2OC34C=CCN(Cn5nnc6ccccc65)C(=O)[C@H]3N(CCCO)C(=O)[C@@H]4C2C(=O)O1 (stereo partly drawn),-0.0699

# Experiment: basal 3T3-L1 adipocyte mitochondrial potential changes, profiling panel, cell-based, JC-1 fluorescence, 3T3-L1 adipocytes, 24 h, 100 nL compound (AID 1168)
# Conditions: JC-1 mitochondrial fluorescence, higher = more signal, called active from +8 up or from −8 down
row,Compound,z-score
1,CC1CC/C=C\[C@H]2OC34C=CCN(c5ccc6ccccc6c5)C(=O)[C@H]3N(CCCCCO)C(=O)[C@@H]4C2C(=O)O1 (stereo partly drawn),-0.381 (inactive)
2,CN1C(=O)C2C=CC(C(O)C(C)(C)C)N(Nc3ccccc3)C2C1=O (stereo not drawn),-0.398 (inactive)
3,Cc1ccc(S[C@]2(C(=O)NCCCN(C)C)CC(=O)N(Cc3ccccc3)[C@@H]2c2ccc(CO)cc2)cc1,-0.946 (inactive)
4,O=C1O[C@H](c2ccccc2)[C@H](c2ccccc2)N2[C@H]1[C@@H](C(=O)NC[C@H](O)c1ccccc1)[C@]1(C(=O)Nc3ccc(C#CC4=CCCCC4)cc31)[C@H]2c1ccc(O)cc1,-0.683 (inactive)
5,O=C(CS)NCCCCCNC(=O)[C@H]1C[C@H]2C(=O)N[C@@H](Cc3ccccc3)C(=O)N2[C@H]1c1cccc(OCCO)c1,-0.0668 (inactive)
6,CCCC[C@H]1OB(O)C[C@H]2C1=C(COc1ccccc1)C[C@H]1C(=O)N(Cc3ccccc3)C(=O)[C@H]12,0.241 (inactive)
7,O=c1cccc(-c2cccc3ccccc23)o1,1.05 (inactive)
8,CCCCCN1CC=CC23O[C@@H]4C=CCCOC(=O)C4[C@H]2C(=O)N(CCCO)[C@@H]3C1=O (stereo partly drawn),-0.361 (inactive)
9,CS(=O)(=O)CCOC(=O)C1=CC(c2ccc(CO)cc2)=CC(c2cccs2)N(Cc2cccc(OC(F)(F)F)c2)C=C1C(=O)OCCS(C)(=O)=O (stereo not drawn),0.384 (inactive)
10,C#C[C@H](O[Si](C#CCCCCCC)(C(C)C)C(C)C)c1ccccc1,-0.324 (inactive)
11,COc1ccc([Si](C)(C)[C@@H]2[C@@H](CCO)O[C@]3(C(=O)N(Cc4ccccc4)c4ccc(N(C=O)c5ccccc5)cc43)[C@H]2C)cc1,-0.435 (inactive)
12,C=C(COC)C(=O)CC[C@H](OC(=O)c1cccnc1)c1ccccc1OCCO,0.0833 (inactive)
13,C=CCC(OC(C)=O)[C@@H]1[C@@H](N(Cc2cc3ccccc3o2)C(=O)c2ccc(C)cc2)c2cc(OCCCO)ccc2N1C(=O)c1ccc(-c2ccccc2)cc1 (stereo partly drawn),-0.314 (inactive)
14,NC(=O)[C@]1(Cc2ccccc2)N=C(c2ccc(OCCCO)cc2)O[C@@H]1c1ccccc1,-0.517 (inactive)
15,[N-]=[N+]=NCc1ccccc1C[C@]1(C(=O)NCCN2CCOCC2)N=C(c2ccc(OCCCO)cc2)O[C@H]1c1ccccc1CN=[N+]=[N-],-0.492 (inactive)
16,CCOC(=O)C1=CC[C@@H](c2cccc(Cl)c2)N(S(=O)(=O)c2ccc(C)cc2)[C@H]1c1ccc(C#N)cc1,0.0503 (inactive)
17,O=c1cccc(-c2ccccc2)o1,0.221 (inactive)
18,CC(=O)NCCCC[C@@H]1NC(=O)[C@@H]2C[C@H](C(=O)NCc3ccc(F)cc3)[C@H](c3ccc(O)cc3)N2C1=O,0.58 (inactive)

row,Compound,z-score
1,O=C1OCCC=C[C@H]2OC34C=CCN(c5ccc6ccccc6c5)C(=O)[C@H]3N(CCCCCCO)C(=O)[C@@H]4C12 (stereo partly drawn),0.0246 (inactive)
2,O=C1OCCC/C=C\[C@H]2OC34C=CCN(Cn5nnc6ccccc65)C(=O)[C@H]3N(CCCO)C(=O)[C@@H]4C12 (stereo partly drawn),1.16 (inactive)
3,CC(C)OC(=O)C1=CCC(c2cccc(Cl)c2)O1 (stereo not drawn),-0.076 (inactive)
4,O=C1[C@H]2C=C(Br)[C@H](C[C@@H]2OCCOCCO)[C@@]12CO2,-0.454 (inactive)
5,O=c1cccc(-c2ccc3ccccc3c2)o1,0.529 (inactive)
6,CCCCCCCCCCC(O)C1C=CC2C(=O)N(c3ccccc3)C(=O)C2N1Nc1ccc([N+](=O)[O-])cc1 (stereo not drawn),0.656 (inactive)
7,CN1C(=O)C2C=CC(C(O)c3ccccc3)N(NC(=O)OC(C)(C)C)C2C1=O (stereo not drawn),-0.0572 (inactive)
8,CN(C)CCCC[C@@H]1NC(=O)[C@@H]2C[C@H](C(=O)NCCCCCCN)[C@H](c3ccc(O)cc3)N2C1=O,-0.0708 (inactive)
9,CCOC(=O)C[C@H]1[C@H](OC(=O)c2cc3ccccc3oc2=O)[C@@H](NC(=O)c2ccc3ccccc3c2)c2cc(OCCCO)ccc2N1C(=O)c1ccccc1,0.571 (inactive)
10,COc1ccc([Si](C)(C)[C@@H]2[C@@H](CCO)O[C@]3(C(=O)N(Cc4ccc(N5C(=O)c6cccc7cccc5c67)cc4)c4ccccc43)[C@H]2C)cc1,1.89 (inactive)
11,O=C(NCC(O)CO)[C@@]1(Cc2ccccc2)COC(c2ccc(OCCCO)cc2)=N1 (stereo partly drawn),-0.817 (inactive)
12,CC(C)(C)OC(=O)CC[C@]1(C(=O)NCC(O)CO)N=C(c2ccc(OCCCO)cc2)O[C@H]1c1ccccc1CN=[N+]=[N-] (stereo partly drawn),-0.484 (inactive)
13,C=C(/C(=C/C[C@@H](OC(C)=O)c1ccc(CO)o1)c1cnc2ccccc2c1)C(C)C,-0.561 (inactive)
14,O=C1O[C@H](c2ccccc2)[C@H](c2ccccc2)N2[C@H]1[C@@H](C(=O)NC[C@H](O)c1ccccc1)[C@]1(C(=O)Nc3ccc(C#CC4(O)CCCCCC4)cc31)[C@H]2c1ccccc1OCCO,3.14 (inactive)
15,O=C1C[C@@](C(=O)O)(c2ccc([N+](=O)[O-])cc2)[C@@H](c2ccc(CO)cc2I)N1C1CCCCC1,-0.962 (inactive)
16,COc1ccc(CCNC(=O)[C@@]2(C)c3ccccc3C(=O)N(Cc3ccccc3)[C@H]2c2ccc(CO)cc2)cc1,-0.965 (inactive)
17,CC1CC/C=C\[C@H]2OC34C=CCN(Cn5nnc6ccccc65)C(=O)[C@H]3N(CCCO)C(=O)[C@@H]4C2C(=O)O1 (stereo partly drawn),-0.382 (inactive)
